Experimental data taken from PubChem BioAssay (Tox21).
Inconclusive results are not listed. Values without a mark were called inactive. Calls of active or inactive are those of the source. The call rests on the fitted dose curve; in most records, active means well fitted inhibition curve with a large enough effect in the signal ratio in the repeat runs (not every such curve was filed as active); inconclusive means weak or mixed curves, or effect the other way; inactive means no such curve, though single readings can be large or run the other way; the % refers to the signal ratio.

Molecular target: Vitamin D3 receptor (Homo sapiens) (UniProt P11473)
Assay: qHTS assay to identify small molecule antagonists of the vitamin D receptor (VDR) signaling pathway (AID 743223)
Conditions: VDR-UAS-bla HEK293T, beta-lactamase FRET ratio, 16 h; series mostly up to 61 µM; activity change, negative = inhibition: at the top concentration
From the text: U.S. Tox21 Program National Center for Advancing Translational Sciences [NCATS] NIH Chemical Genomics Center [NCGC] U.S. Environmental Protection Agency [EPA] National Institutes of Environmental Health Sciences [NIEHS] National Toxicology Program [NTP] U.S. Food and Drug Administration [FDA] Tox21 Assay Overview: The vitamin D receptor (VDR), a member of nuclear hormone receptor superfamily, plays a critical role in calcium homeostasis and bone metabolism. It is also involved in cell differentiation and growth, and thrombogenicity.
Tox21 Assay Protocol Summary: VDR-bla cells were dispensed at 2,000 cells/5 uL of assay medium per well into black wall/clear-bottom 1536-well plates using a Multidrop Combi (Thermo Fisher Scientific, Waltham, MA) dispenser. After the assay plates were incubated at a 37C and 5% CO2 for 4 h, 23 nL of compounds dissolved in DMSO, positive controls or DMSO only was transferred to the assay plate by a Pintool station (Kalypsys, San Diego, CA), followed by addition of 1 uL of 1alpha, 25-Dihydroxy Vitamin D3 (3 nM, final concentration in the wells) using a Bioraptr Flying Reagent Dispenser (FRD) workstation (Beckman Coulter, Indianapolis, IN). The plates were incubated at 37C and 5% CO2 for 16 h, and then 1 uL of LiveBLAzerTM B/G FRET substrate was added using a Bioraptr FRD. The plates were incubated at room temperature for 2 h and fluorescence intensity was measured by an Envision plate reader (PerkinElmer, Shelton, CT).
On the % scale 0 is the no-effect control and ±100 the full control effect.

Chain of Vitamin D3 receptor (Homo sapiens) (P11473 whole entry, looked up): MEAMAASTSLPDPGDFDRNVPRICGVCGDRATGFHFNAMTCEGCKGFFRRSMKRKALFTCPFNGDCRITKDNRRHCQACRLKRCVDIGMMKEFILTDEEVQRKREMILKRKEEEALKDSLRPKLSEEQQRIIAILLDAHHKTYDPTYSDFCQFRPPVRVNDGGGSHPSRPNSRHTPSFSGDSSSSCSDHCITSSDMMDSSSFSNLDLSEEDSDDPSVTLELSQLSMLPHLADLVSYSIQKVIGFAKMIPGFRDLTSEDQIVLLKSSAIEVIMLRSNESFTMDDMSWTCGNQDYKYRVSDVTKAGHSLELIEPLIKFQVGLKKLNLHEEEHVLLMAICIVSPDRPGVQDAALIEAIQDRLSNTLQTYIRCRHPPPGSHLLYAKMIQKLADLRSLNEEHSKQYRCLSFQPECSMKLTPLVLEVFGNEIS

Compound | Potency | activity change, negative = inhibition
CC(C)c1ccc(OP(=O)(Oc2ccc(C(C)C)cc2)Oc2ccc(C(C)C)cc2)cc1 | inactive | 
CC(Oc1cccc(Cl)c1)C(=O)O (stereo not given) |  | -6.74%
CN[C@@H](C)[C@H](O)c1ccccc1 |  | -14.6%
NCCc1cc(O)c(O)cc1O |  | 2.56%
C[N+](C)(C)CCOC(=O)C(O)(c1ccccc1)c1ccccc1 |  | -7.29%
c1ccc2c(c1)-c1cccc3cccc-2c13 | inactive | 
CCCCCCCCP(=O)(O)O |  | 11.7%
CCOP(=O)(SC(C)CC)N1CCSC1=O (stereo not given) |  | -2.31%
OCC1CO1 (stereo not given) | inactive | 
CCCCCCCCCCCCCCCl |  | -2.74% [at 78.8 µM]
CC(C)OC(=O)Cc1ccccc1 |  | -3.17% [at 78.8 µM]
CCN(C(C)=O)c1cccc(-c2ccnc3c(C#N)cnn23)c1 |  | 3.4%
O=C(O)C(F)(F)C(F)(F)C(F)(F)C(F)(F)C(F)(F)C(F)(F)C(F)(F)C(F)(F)F |  | -3.61%
C=CCN1C[C@H](C)N([C@H](c2ccc(C(=O)N(CC)CC)cc2)c2cccc(OC)c2)C[C@H]1C |  | -2.03%
C=CC(=O)NC(C)(C)CC(C)=O |  | 18.9%
CN(C1CCCCC1)C1CCCCC1 |  | -0.168%
CCC1(CC)C(=O)NC(=O)NC1=O |  | -3.44%
CC(C)(C)c1ccc(CCOc2ncnc3ccccc23)cc1 |  | 1.38%
C=CCSSCC=C |  | -20.2%
C1CCNCC1 |  | 1.23% [at 78.8 µM]

Compound | Potency | activity change, negative = inhibition
CCCCCCCCCCCCN=C(N)N |  | 3.88% [at 3.11 µM]
CCC(C)Cl (stereo not given) |  | -13.3%
CCCC(C)(COC(N)=O)COC(=O)NC(C)C (stereo not given) |  | -15.5%
CN1CC[C@]23c4c5ccc(O)c4O[C@H]2[C@@H](O)C=C[C@H]3[C@H]1C5 |  | 0.195%
Nc1c(Br)cc(Br)c2c1C(=O)c1ccccc1C2=O |  | 11.3% [at 28.5 µM]
O=C=NC1CCCCC1 |  | -9.01%
Cc1nc(N(C)C)nc(OC(=O)N(C)C)c1C |  | -1.24%
CC(C)(C)NCC(O)c1cc(Cl)c(N)c(C(F)(F)F)c1 (stereo not given) |  | 7.31%
Cc1nc2ccccc2c(=O)n1-c1ccccc1Cl |  | 4.54%
CCSCc1ccccc1OC(=O)NC |  | -15.3%
CC(C)c1ccc(NC(=O)N(C)C)cc1 |  | 17.1%
CC[N+]1(C)CCCC(OC(=O)C(O)(c2ccccc2)c2ccccc2)C1 (stereo not given) |  | 2.92%
CCCC[P+](CC)(CCCC)CCCC (tested in a mixture with another compound) |  | 2.71% [at 78.8 µM]
C=CCOCC1CO1 (stereo not given) |  | -3.21%
C=CCc1ccccc1O |  | 4.55%
CCOC(C(=O)OCCN(C)C)(c1ccccc1)c1ccccc1 |  | -12.2%
O=C(N[C@H]1CN2CCC1CC2)c1ccc2c(c1)OCCO2 |  | -24%
N#CC(C#N)=C(C#N)C#N |  | 4.45% [at 78.8 µM]
OCCCl |  | 10.2%
CCCCC(CC)COC(=O)c1c(Br)c(Br)c(Br)c(Br)c1C(=O)OCC(CC)CCCC (stereo not given) |  | -10.9%
